This passage reports outcome and Potency results from PubChem BioAssay (NCATS).

The target in assay [1] is Calcium and integrin-binding protein 1 (Homo sapiens) (UniProt Q99828). Kind of assay: Validation qHTS for Identification of Calcium Integrin Binding protein 1 (CIB1) Competitor (AID 1508618). In short, it runs like this: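 Displacement of FITC-alphaIIb peptide (100 nM) from CIB1-GST (1 uM) is monitored by polarization in quantitative HTS format; buffer carries 5 mM CaCl2 and 125 mM NaCl at pH 7.4, incubations are at room temperature.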

A further assay concerns the target Papain (Carica papaya) (UniProt P00784). The assay is described as follows: Primary qHTS assay for inhibitors of the protease papain (AID 1645873).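 Also: papain turnover of Z-FR-AMC read as the AMC fluorescence gain over 10 min.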 Also: potency is read from the fitted curve at half-maximal effect. On the technique in general: Quantitative high-throughput screening tests each substance at several concentrations.
In assay [2] the target is Calcium and integrin-binding protein 1 (Homo sapiens) (UniProt Q99828). Kind of assay: Primary qHTS for Identification of Calcium Integrin Binding Protein 1 (CIB1) Competitor (AID 1508620). Also: top concentration of the series differs between compounds. The method, boiled down: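 Fluorescence polarization competition: GST-tagged CIB1 (1 uM final) preincubated with compound 15 min at room temperature, then FITC-labelled alphaIIb peptide (100 nM final) added. After 15 min at room temperature, polarization read at Ex 480/Em 540.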

Assay [3] in a line: Primary qHTS for small molecule stabilizers of the endoplasmic reticulum resident proteome: Secreted ER Calcium Modulated Protein (SERCaMP) assay (AID 1508630). The method, boiled down: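 GLuc-SERCaMP-expressing SH-SY5Y cells, pretreated 16 h with compound, are challenged with thapsigargin to empty ER calcium stores; after 4 h, coelenterazine is added directly to the medium and luminescence is imaged.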

Assay [4] is described as follows: A High-Content qHTS Against Drug Library for the Identification of Small Molecules that Inhibit DYT1 Early Onset Primary Dystonia-Associated Cell Pathology (AID 1645839; calls by dose curve; also: series mostly up to about 46 µM). The method, boiled down: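 Flp-In T-REx 293 cells with tetracycline-inducible EGFP-delE hTOR1A (WT EGFP-hTOR1A as reference), 800 cells/well; compound added with tetracycline, 48 h at 37 C. Fixed, permeabilized cells imaged; %pathology (punctate TorsinA) primary, cell count counterscreen.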

Assay [5] has as its target Cytochrome P450 2D6 (Homo sapiens) (UniProt P10635). The assay is described as follows: Cytochrome P450 family 2 subfamily D member 6 (CYP2D6) small molecule antagonists: luciferase biochemical (cell-free) qHTS assay (AID 1645840; active = well fitted curve in the direction sought with a large enough effect in the repeat runs; an effect the other way counts as inactive or inconclusive; also: series mostly up to about 57 µM; nearly all actives have a fitted effect of over 55% in size). In short, it runs like this: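 P450-Glo luminescent screen: recombinant CYP2D6 enzyme–proluciferin substrate mix preincubated with compound 10 min at room temperature, then NADPH regeneration added for 1 h at room temperature. Detection reagent added for 20 min; luciferin light read as relative luminescence units.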

The nature of assay [6]: Counterscreen qHTS for small molecule stabilizers of the endoplasmic reticulum resident proteome: GLuc-NoTag assay (AID 1508627). Also: potency is read from the fitted curve at half-maximal effect. The method, boiled down:
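SH-SY5Y cells stably expressing constitutively secreted GLuc without SERCaMP tag, exposed to compound for 19 hr, then to 100 nM thapsigargin for 4 hr at 37C. Medium luciferase was read by coelenterazine luminescence without lysis.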
(In general: A counterscreen serves to expose hits that act by an unwanted route or on another target.)

Inconclusive results are not listed. Entries that show only a call come without a potency. Values without a mark were called inactive. Active and inactive are the calls of the source. Unless noted, calls follow the shape of the dose curve; as a rule, active = well fitted curve in the direction sought with a large enough effect; inconclusive = small, poorly fitted or top-dose-only effect, or another doubt; inactive = no such curve, though single readings can be large; an effect the other way counts as inactive or inconclusive.

Chain of Calcium and integrin-binding protein 1 (Homo sapiens) (Q99828 whole entry, looked up): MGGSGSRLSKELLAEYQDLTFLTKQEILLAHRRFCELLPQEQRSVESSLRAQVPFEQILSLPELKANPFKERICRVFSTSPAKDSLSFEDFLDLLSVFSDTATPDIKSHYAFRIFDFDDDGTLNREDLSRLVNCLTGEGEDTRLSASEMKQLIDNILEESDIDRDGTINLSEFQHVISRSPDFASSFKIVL
Chain of Papain (Carica papaya) (P00784 whole entry, looked up): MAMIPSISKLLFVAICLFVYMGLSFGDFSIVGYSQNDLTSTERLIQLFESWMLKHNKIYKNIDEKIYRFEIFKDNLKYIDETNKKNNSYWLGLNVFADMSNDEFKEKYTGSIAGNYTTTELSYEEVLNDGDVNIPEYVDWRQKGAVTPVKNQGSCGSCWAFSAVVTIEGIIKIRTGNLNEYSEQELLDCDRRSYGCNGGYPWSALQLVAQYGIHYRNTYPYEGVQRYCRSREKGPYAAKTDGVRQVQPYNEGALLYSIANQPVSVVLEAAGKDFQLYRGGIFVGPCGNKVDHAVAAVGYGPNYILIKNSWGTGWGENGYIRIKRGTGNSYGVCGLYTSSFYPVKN
Chain of Cytochrome P450 2D6 (Homo sapiens) (P10635 whole entry, looked up): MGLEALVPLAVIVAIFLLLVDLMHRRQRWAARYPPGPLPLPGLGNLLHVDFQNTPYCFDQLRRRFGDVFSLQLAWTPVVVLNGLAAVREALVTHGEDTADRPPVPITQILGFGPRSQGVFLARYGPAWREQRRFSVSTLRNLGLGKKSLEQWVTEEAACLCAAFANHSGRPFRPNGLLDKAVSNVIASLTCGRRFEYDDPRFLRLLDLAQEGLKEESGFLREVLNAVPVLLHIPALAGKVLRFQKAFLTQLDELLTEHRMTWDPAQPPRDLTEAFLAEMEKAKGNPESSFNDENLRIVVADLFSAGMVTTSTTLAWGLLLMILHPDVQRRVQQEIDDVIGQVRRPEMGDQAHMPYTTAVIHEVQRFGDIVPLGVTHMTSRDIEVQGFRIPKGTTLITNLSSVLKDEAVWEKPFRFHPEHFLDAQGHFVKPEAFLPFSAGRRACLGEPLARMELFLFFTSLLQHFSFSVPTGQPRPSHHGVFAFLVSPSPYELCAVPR

In the case of `CN1C2CCC1CC(OC(=O)C(O)c1ccccc1)C2` (stereo not given), in assay [1], the result was inactive. Besides, in the assay with Papain (Carica papaya), the Potency result was “inactive”.

As to `CC(C)NCC(O)COc1cccc2ccccc12` (stereo not given), the outcome in assay [1] was inactive. Further, in the assay with Papain (Carica papaya), the Potency entry was “inactive”.

In the case of `O=C(CCc1ccncc1)NNC(=O)N1Cc2ccccc2Oc2ccc(Cl)cc21`, the outcome in assay [1] was inactive. Besides, the Potency entry with Papain (Carica papaya) was “inactive”.

Regarding `CC(C)c1cccc(C(C)C)c1N1C(=O)c2ccc(O)cc2C1=O`, the outcome in assay [1] was inactive. The Potency entry with Papain (Carica papaya) was “inactive”.

Consider `NC(N)=NC(=O)c1nc(Cl)c(N2CCCCCC2)nc1N`, for which the outcome in assay [1] was inactive. Besides, in the assay with Papain (Carica papaya), the Potency entry is “inactive”.

Turning to `CN[C@H](CC(C)C)C(=O)N[C@H]1C(=O)N[C@@H](CC(N)=O)C(=O)N[C@H]2C(=O)N[C@H]3C(=O)N[C@H](C(=O)N[C@H](C(=O)O)c4cc(O)cc(O)c4-c4cc3ccc4O)[C@H](O)c3ccc(c(Cl)c3)Oc3cc2cc(c3O[C@@H]2O[C@H](CO)[C@@H](O)[C@H](O)[C@H]2O[C@H]2C[C@](C)(N)[C@H](O)[C@H](C)O2)Oc2ccc(cc2Cl)[C@H]1O`, the outcome in assay [1] was inactive. Further, in the assay with Papain (Carica papaya), the Potency result is “inactive”.

With `COc1ccc(-c2cc(=O)c3c(O)c(OC)c(OC)cc3o2)cc1O`, in assay [1], the outcome was inactive. In addition, the Potency entry in the assay with Papain (Carica papaya) is “inactive”.

Take `CO[C@H]1O[C@@H]2O[C@]3(C)CC[C@@H]4[C@@H](C)CC[C@H]([C@H]1C)[C@]24OO3`: the result in assay [1] was inactive. For the same compound, in the assay with Papain (Carica papaya), the Potency entry was “inactive”.

As for `O=S(=O)(c1cccc2c(I)cccc12)N1CCCNCC1`, in assay [1], the outcome was inactive. The Potency result in the assay with Papain (Carica papaya) is “inactive”.

As to `NC(=O)C1=CN(C2OC(COP(=O)(O)OP(=O)(O)OC[C@H]3O[C@@H](n4cnc5c(N)ncnc54)[C@H](OP(=O)(O)O)[C@@H]3O)C(O)C2O)C=CC1` (stereo not given in full), in assay [1], the result was inactive. Further, the Potency entry with Papain (Carica papaya) was “inactive”.

As to `Oc1cc2c(cc1O)CN(C(=S)NCCc1ccc(Cl)cc1)CCC2`, the outcome in assay [1] was inactive. The Potency entry in the assay with Papain (Carica papaya) is “inactive”.

On to `COCCOc1cc2ncnc(Cl)c2cc1OCCOC`, for which the outcome in assay [1] was inactive. For the same compound, the Potency entry with Papain (Carica papaya) was “inactive”.

`O=C(O)CC[C@@H](C(=O)O)N1C(=O)c2ccccc2C1=O`: the result in assay [1] was inactive. Moreover, the Potency result with Papain (Carica papaya) is “inactive”.

Consider `Nc1nc2c(ncn2[C@@H]2O[C@H](CO)[C@@H](O)[C@@H]2O)c(=O)[nH]1`, for which, in assay [1], the outcome was inactive. Also, the Potency result in the assay with Papain (Carica papaya) was “inactive”.

`Nc1nc(OCC2CCCCC2)c2[nH]cnc2n1`: the result in assay [1] was inactive. For the same compound, the Potency entry in the assay with Papain (Carica papaya) was “inactive”.

As to `O=C(CCSCc1ccco1)NNC(=O)N1Cc2ccccc2Oc2ccc(Cl)cc21`, the outcome in assay [1] was inactive. Besides, the Potency entry with Papain (Carica papaya) was “inactive”.

Turning to `O=C(c1ccc(OCCCc2cnc[nH]2)cc1)C1CC1`, the outcome in assay [1] was inactive. The Potency entry with Papain (Carica papaya) is “inactive”.

As to `CC1OC1P(=O)(O)O` (stereo not given), the result in assay [1] was inactive. Besides, in the assay with Papain (Carica papaya), the Potency result was “inactive”.

As to `COc1ccc(/C=C/c2nc(NCCCN(C)C)c3ccccc3n2)cc1`, the result in assay [1] was inactive. Further, in the assay with Papain (Carica papaya), the Potency was 28.2 µM (active).

In the case of `COc1ccc(C(=O)/C(Cc2cc(OC)c(OC)c(OC)c2)=C(\C(=O)O)c2ccc3c(c2)OCO3)cc1`, the result in assay [1] was inactive. For the same compound, the Potency result with Papain (Carica papaya) is “inactive”.

Consider `Cc1cn([C@H]2CC(N=[N+]=[N-])[C@@H](CO)O2)c(=O)[nH]c1=O` (stereo not given in full), for which, in assay [1], the result was inactive. The Potency entry with Papain (Carica papaya) was “inactive”.

As to `Cn1c(=O)c(-c2c(Cl)cccc2Cl)cc2cnc(Nc3ccc(N4CCOCC4)cc3)nc21`, the outcome in assay [1] was inactive. In the assay with Papain (Carica papaya), the Potency entry was “inactive”.

As for `CCNC(=O)[C@H]1O[C@@H](n2cnc3c(N)nc(NCCc4ccc(CCC(=O)O)cc4)nc32)[C@H](O)C1O` (stereo not given in full), the result in assay [1] was inactive. In addition, in the assay with Papain (Carica papaya), the Potency result was “inactive”.

Regarding `CC1(C)S[C@@H]2[C@H](NC(=O)[C@H](NC(=O)N3CCN(S(C)(=O)=O)C3=O)c3ccccc3)C(=O)N2[C@H]1C(=O)O`, the Potency entry in assay [2] was “inactive”.

`COc1ccc(/C=C/C(=O)Nc2ccccc2C(=O)O)cc1OC`: in assay [2], the Potency entry was “inactive”.

With `C=CC(C)=C[C@@]1(C)SC(=O)C(C)=C1O`, in assay [1], the result was inactive. For the same compound, the Potency entry with Papain (Carica papaya) was “inactive”.

Take `CC(=O)O[C@H]1C[C@@]2(C)[C@@H](C[C@@H](O)[C@H]3[C@@]4(C)CC[C@@H](O)[C@@H](C)[C@@H]4CC[C@@]32C)/C1=C(\CCC=C(C)C)C(=O)O`: the Potency result in assay [2] was “inactive”.

In the case of `COc1ccc(/C=C2\COc3ccc(C)cc3C2=O)cc1O`, in assay [1], the result was inactive. The Potency entry in the assay with Papain (Carica papaya) was “inactive”.

With `COc1cc(/C=C/C(=O)N2CCN(CC(=O)N3CCCC3)CC2)cc(OC)c1OC`, the Potency result in assay [2] is “inactive”.

On to `COC(=O)[C@H]1[C@H]2C[C@@H]3c4[nH]c5cc(OC)ccc5c4CCN3C[C@H]2C[C@@H](OC(=O)/C=C/c2cc(OC)c(OC)c(OC)c2)[C@@H]1OC`, for which the Potency result in assay [2] was “inactive”.

On to `COc1ccccc1CN[C@@H]1CCCN[C@@H]1c1ccccc1`, for which the result in assay [1] was inactive. In the assay with Papain (Carica papaya), the Potency entry was “inactive”.

As to `C[C@H](O)[C@H](O)[C@H]1CNc2nc(N)[nH]c(=O)c2N1`, the Potency entry in assay [2] was “inactive”.

Consider `CCCC(CCC)C(=O)OC1CC2CCC(C1)[N+]2(C)C` (stereo not given), for which the outcome in assay [1] was inactive. Further, the Potency entry with Papain (Carica papaya) is “inactive”.

As to `CCCOC(=O)c1ccc(O)cc1`, the Potency result in assay [2] is “inactive”.

On to `CCN1/C(=C/C(C)=O)Sc2ccc(OC)cc21`, for which, in assay [1], the outcome was inactive. In addition, the Potency result with Papain (Carica papaya) was “inactive”.

`O=C(NOCC1CC1)c1cc(Br)c(F)c(F)c1Nc1ccc(I)cc1Cl`: the outcome in assay [1] was inactive. Moreover, the Potency result with Papain (Carica papaya) is “inactive”.

In the case of `Cc1ccc2c(n1)Oc1ccc(C(C)C(=O)OCC(=O)N(C)C)cc1C2` (stereo not given), the Potency result in assay [2], in assay [3] and in assay [4] was “inactive” in each case.

As for `Cc1c(N)c(=O)n(-c2ccccc2)n1C`, the Potency result in assay [2], in assay [3], in assay [4] and in assay [5] was “inactive” in each case.

As to `CC1(C)[C@@H](O[C@H]2O[C@H](C(=O)O)[C@@H](O)[C@H](O)[C@H]2O[C@@H]2O[C@H](C(=O)O)[C@@H](O)[C@H](O)[C@H]2O)CC[C@]2(C)[C@H]3C(=O)C=C4[C@@H]5C[C@@](C)(C(=O)O)CC[C@]5(C)CC[C@@]4(C)[C@]3(C)CC[C@@H]12`, the Potency entry in assay [2] was “inactive”.

For `COc1cc(NC(C)CCCN)c2ncccc2c1` (stereo not given), the Potency result in assay [2] is “inactive”. Further, in assay [6], the Potency is 44.7 µM (active).

For `N#C/C(=C\c1ccc(-c2cc(Cl)ccc2Cl)o1)C(=O)Nc1cccc2ncccc12`, in assay [1], the result was inactive. Also, the Potency result in the assay with Papain (Carica papaya) is “inactive”.

For the compound `C[N+]1(C)[C@@H]2CC(OC(=O)[C@H](CO)c3ccccc3)C[C@H]1[C@@H]1O[C@@H]12` (stereo not given in full), the Potency result in assay [2], in assay [3], in assay [4] and in assay [5] was “inactive” throughout.

As for `COC(=O)C1=C(C)NC(C)=C(C(=O)OCC(C)C)C1c1ccccc1[N+](=O)[O-]` (stereo not given), the Potency result in assay [2] is “inactive”.

As to `CN1[C@@H]2CC[C@H]1CC(OC(c1ccccc1)c1ccccc1)C2` (stereo not given in full), in assay [2], the Potency result is “inactive”.

For `CCCCCCCCCCCCCCCCCCN(CCCCCCCCCCCCCCCCCC)CCCN(CCO)CCO`, the outcome in assay [1] was inactive. In addition, the Potency result with Papain (Carica papaya) was “inactive”.
